# According to the supplement of paper PMC12067093, “Discovery and optimisation of a covalent ligand for TRIM25 and its application to targeted protein ubiquitination” (Chemical Science, 2025):
# About 21,000 targets were measured; listed, in parts, are those with the largest changes and a random draw of the rest.
# Tests used:
# Assay in all cases: probe-labelled cysteine peptide fold change vs DMSO (competition) (log2 fold change); higher = less target engagement (more negative = stronger competition)
# Conditions in all cases: THP-1, incubation time: 4 h
# [1] = target: A6NIZ1_A6NIZ1_118_VKDTDDVPMILVGNKCDLEDERVVGK<|>RAP1B_P61224_118_VKDTDDVPMILVGNKCDLEDERVVGK (UniProt P61224+A6NIZ1)
# [2] = target: A6NNZ2_A6NNZ2_303_NMMAACDPR<|>TUBB4A_P04350_303_NMMAACDPR<|>TUBB_P07437_303_NMMAACDPR<|>TUBB4B_P68371_303_NMMAACDPR<|>TUBB3_Q13509_303_NMMAACDPR<|>TUBB2A_Q3ZCM7_303_NMMAACDPR<|>TUBB8_Q9BUF5_303_NMMAACDPR<|>TUBB6_Q9BVA1_303_NMMAACDPR (UniProt Q9BVA1+Q3ZCM7+Q13509+P68371+P07437+P04350+Q9BUF5+A6NNZ2)
# [3] = target: ABCC1_P33527_1047_CLHVDLLHSILR (UniProt P33527)
# [4] = target: ABCF2_Q9UG63_586_LIQQVAQEIWVCEK (UniProt Q9UG63)
# [5] = target: ABHD10_Q9NUJ1_229_EAEHHCLLHSPIPVNCPIR (UniProt Q9NUJ1)
# [6] = target: ABHD15_Q6UXT9_323_EFEEALFCHTK (UniProt Q6UXT9)
# [7] = target: ABHD16A_O95870_544_HLHNFEATHCTPLPAQNFQMPWHL (UniProt O95870)
# [8] = target: ABHD17B_Q5VST6_250_CQRPVEPLWVEGAGHNDVELYGQYLER (UniProt Q5VST6)
# [9] = target: ACAA1_P09110_123_QCSSGLQAVASIAGGIR (UniProt P09110)
# [10] = target: ACAA1_P09110_177_ARDCLIPMGITSENVAER (UniProt P09110)
# [11] = target: ACAA2_P42765_116_EAEVVLCGGTESMSQAPYCVR (UniProt P42765)
# [12] = target: ACAD9_Q9H845_271_GSNTCEVHFENTK (UniProt Q9H845)
# [13] = target: ACADS_P16219_109_GCASTGVIMSVNNSLYLGPILK (UniProt P16219)
# [14] = target: ACADVL_P49748_237_TSAVPSPCGK (UniProt P49748)
# [15] = target: ACADVL_P49748_477_LFVALQGCMDK (UniProt P49748)
# [16] = target: ACADVL_P49748_603_MLCDTWCIEAAAR (UniProt P49748)
# [17] = target: ACAP2_Q15057_329_FCFEVVSPTK (UniProt Q15057)
# [18] = target: ACAP2_Q15057_691_GPLHHATVLGHTGQVCLFLK (UniProt Q15057)
# [19] = target: ACAT1_P24752_196_IHMGSCAENTAK (UniProt P24752)
# [20] = target: ACAT1_P24752_413_QGEYGLASICNGGGGASAMLIQK (UniProt P24752)
# [21] = target: ACAT2_Q9BWD1_360_VNIEGGAIALGHPLGASGCR (UniProt Q9BWD1)
# [22] = target: ACLY_P53396_633_GVTIIGPATVGGIKPGCFK (UniProt P53396)
# [23] = target: ACO2_Q99798_451_DLGGIVLANACGPCIGQWDRK (UniProt Q99798)
# 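Further: competitive profiling in live THP-1 cells: cysteine peptides tagged with an iodoacetamide desthiobiotin (IA-DTB) probe, intensity after compound treatment relative to DMSO-treated cells.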
# UniProt P16219, sequence (P16219 whole entry, looked up): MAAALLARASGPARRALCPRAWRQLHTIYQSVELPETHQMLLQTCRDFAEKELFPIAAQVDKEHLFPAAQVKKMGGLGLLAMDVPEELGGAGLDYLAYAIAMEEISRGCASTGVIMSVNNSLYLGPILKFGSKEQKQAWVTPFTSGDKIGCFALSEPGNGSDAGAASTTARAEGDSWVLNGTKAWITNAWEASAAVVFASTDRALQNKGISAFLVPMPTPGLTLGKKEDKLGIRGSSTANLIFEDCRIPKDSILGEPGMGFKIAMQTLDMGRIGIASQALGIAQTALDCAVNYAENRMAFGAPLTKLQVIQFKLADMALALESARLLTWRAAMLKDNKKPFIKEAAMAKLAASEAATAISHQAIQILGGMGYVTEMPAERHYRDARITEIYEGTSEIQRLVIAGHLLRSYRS
# UniProt Q9NUJ1, sequence (Q9NUJ1 whole entry, looked up): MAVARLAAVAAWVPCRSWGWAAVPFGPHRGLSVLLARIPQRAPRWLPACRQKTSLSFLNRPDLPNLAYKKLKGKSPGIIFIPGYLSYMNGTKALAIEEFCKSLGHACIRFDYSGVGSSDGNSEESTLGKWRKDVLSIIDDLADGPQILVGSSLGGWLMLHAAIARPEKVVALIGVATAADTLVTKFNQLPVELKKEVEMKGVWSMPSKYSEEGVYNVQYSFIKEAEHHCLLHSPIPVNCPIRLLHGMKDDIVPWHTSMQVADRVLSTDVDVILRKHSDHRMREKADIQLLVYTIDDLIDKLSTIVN
# UniProt Q9BWD1, sequence (Q9BWD1 whole entry, looked up): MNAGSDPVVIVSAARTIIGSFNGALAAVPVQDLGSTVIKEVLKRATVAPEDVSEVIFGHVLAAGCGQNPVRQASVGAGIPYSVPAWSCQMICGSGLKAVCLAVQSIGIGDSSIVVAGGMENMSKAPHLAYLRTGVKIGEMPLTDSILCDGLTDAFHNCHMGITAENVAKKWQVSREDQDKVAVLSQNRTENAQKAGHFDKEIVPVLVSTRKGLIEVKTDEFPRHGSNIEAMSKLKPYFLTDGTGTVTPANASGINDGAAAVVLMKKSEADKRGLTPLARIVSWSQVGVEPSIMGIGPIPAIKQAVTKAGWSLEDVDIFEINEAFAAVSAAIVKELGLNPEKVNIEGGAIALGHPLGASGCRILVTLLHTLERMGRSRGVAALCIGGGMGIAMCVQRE
# UniProt P42765, sequence (P42765 whole entry, looked up): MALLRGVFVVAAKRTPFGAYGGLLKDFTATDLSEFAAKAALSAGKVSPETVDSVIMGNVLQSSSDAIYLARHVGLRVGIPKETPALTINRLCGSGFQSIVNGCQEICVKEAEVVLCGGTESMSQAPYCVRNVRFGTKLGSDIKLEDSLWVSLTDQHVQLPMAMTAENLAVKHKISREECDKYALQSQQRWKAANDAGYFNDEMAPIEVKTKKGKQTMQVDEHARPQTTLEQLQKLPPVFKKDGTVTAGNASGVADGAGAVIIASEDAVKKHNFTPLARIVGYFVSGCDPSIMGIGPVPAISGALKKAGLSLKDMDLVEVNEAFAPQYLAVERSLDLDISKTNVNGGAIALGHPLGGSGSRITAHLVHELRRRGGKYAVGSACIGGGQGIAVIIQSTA
# UniProt Q9UG63, sequence (Q9UG63 whole entry, looked up): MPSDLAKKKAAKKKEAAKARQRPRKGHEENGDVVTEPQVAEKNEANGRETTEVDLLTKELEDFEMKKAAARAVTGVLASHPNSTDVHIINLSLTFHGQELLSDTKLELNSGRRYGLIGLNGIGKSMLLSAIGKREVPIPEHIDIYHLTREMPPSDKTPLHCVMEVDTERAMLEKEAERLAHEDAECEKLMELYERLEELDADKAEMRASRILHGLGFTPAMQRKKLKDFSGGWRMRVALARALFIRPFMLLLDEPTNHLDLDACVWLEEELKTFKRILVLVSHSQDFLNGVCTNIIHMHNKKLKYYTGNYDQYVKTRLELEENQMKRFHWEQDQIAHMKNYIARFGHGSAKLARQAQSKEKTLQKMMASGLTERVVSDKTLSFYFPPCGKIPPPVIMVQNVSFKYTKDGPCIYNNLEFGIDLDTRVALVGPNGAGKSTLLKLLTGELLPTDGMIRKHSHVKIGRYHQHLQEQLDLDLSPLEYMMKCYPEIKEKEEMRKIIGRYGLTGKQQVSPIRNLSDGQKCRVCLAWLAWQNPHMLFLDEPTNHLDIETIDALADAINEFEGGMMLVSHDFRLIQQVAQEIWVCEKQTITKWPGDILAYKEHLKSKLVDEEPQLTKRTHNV
# UniProt Q15057, sequence (Q15057 whole entry, looked up): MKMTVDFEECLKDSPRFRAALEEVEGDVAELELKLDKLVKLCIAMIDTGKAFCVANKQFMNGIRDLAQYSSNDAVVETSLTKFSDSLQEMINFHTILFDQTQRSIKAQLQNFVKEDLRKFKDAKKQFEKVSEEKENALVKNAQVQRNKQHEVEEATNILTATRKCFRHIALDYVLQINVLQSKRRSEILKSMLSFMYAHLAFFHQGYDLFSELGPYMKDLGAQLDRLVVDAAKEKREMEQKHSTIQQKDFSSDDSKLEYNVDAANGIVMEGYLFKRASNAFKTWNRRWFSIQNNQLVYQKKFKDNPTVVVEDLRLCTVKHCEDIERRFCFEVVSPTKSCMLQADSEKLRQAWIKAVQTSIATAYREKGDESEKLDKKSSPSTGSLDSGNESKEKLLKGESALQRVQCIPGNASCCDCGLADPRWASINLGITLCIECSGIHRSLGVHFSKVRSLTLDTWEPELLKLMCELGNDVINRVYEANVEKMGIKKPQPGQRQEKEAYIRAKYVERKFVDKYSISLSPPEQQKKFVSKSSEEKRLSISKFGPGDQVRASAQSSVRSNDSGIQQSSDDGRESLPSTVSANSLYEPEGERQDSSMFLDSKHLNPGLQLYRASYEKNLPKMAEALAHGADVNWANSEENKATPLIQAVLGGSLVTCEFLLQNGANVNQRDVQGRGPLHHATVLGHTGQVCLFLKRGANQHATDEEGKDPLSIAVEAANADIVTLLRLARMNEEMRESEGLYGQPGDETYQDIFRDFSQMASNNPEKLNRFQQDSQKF
# ACAP2_Q15057_329_FCFEVVSPTK, sequence (Q15057 whole entry, looked up): as above
# UniProt P24752, sequence (P24752 whole entry, looked up): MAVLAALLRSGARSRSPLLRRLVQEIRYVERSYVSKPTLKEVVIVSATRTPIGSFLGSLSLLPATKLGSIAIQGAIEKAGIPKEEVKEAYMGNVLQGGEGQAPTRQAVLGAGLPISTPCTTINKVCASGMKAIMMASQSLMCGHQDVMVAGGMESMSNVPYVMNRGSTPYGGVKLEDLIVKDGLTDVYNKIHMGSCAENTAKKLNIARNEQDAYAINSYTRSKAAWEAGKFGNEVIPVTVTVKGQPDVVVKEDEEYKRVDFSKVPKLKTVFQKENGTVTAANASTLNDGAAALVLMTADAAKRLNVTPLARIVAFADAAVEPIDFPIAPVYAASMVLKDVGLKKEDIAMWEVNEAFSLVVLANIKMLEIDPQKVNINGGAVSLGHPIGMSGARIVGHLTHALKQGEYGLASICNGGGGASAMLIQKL
# UniProt P24752, sequence (P24752 whole entry, looked up): as above
# UniProt P53396, sequence (P53396 whole entry, looked up): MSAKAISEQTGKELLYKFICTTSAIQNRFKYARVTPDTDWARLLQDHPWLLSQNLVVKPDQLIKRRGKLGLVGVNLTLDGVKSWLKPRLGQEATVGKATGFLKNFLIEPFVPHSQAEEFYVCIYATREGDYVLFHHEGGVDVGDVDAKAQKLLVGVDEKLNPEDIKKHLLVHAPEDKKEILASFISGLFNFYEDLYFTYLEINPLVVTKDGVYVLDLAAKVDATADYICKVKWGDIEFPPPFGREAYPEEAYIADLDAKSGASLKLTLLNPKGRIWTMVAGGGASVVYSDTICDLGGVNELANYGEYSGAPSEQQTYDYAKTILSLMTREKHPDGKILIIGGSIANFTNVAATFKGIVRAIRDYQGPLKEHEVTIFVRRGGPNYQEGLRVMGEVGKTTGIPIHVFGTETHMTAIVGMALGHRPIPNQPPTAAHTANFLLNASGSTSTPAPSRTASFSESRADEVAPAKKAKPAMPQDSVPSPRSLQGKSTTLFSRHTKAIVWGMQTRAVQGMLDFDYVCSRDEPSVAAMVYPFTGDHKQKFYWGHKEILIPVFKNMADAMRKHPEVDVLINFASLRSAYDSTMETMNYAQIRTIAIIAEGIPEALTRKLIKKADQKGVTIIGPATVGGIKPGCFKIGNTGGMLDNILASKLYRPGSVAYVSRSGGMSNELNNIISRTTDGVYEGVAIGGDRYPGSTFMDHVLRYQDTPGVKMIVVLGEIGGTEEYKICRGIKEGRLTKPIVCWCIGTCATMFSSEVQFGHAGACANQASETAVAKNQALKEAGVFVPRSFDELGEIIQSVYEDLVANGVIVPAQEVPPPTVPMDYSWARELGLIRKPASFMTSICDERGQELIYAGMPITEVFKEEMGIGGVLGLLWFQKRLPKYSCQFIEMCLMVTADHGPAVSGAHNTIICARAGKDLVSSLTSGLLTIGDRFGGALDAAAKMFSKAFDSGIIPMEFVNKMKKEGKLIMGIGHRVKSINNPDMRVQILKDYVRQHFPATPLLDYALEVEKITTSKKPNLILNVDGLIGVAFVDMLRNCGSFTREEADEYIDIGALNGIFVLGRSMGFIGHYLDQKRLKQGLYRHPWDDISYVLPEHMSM
# UniProt P09110, sequence (P09110 whole entry, looked up): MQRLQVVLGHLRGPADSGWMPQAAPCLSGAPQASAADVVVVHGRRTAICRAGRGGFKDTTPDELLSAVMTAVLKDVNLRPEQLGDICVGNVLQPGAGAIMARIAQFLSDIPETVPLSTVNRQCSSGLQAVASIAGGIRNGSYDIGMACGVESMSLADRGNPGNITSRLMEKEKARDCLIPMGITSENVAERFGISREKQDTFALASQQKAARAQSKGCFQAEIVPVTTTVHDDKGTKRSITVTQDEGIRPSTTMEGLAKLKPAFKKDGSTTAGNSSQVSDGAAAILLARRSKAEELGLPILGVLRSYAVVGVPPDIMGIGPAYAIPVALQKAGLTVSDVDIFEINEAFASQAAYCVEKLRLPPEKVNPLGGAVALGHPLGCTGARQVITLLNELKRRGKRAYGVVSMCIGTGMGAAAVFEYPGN
# UniProt P09110, sequence (P09110 whole entry, looked up): as above
structure (smiles),measurement,setting,value
Cc1cc(C(=O)N2CCCN(C(=O)CCl)CC2)ccc1-c1ccccc1 [compound 10],probe-labelled cysteine peptide fold change,[1]; 10 µM,-0.667
same,probe-labelled cysteine peptide fold change,[1]; 50 µM,-1.16
same,probe-labelled cysteine peptide fold change,[2]; 10 µM,-0.0352
same,probe-labelled cysteine peptide fold change,[2]; 50 µM,-0.104
same,probe-labelled cysteine peptide fold change,[3]; 10 µM,-0.245
same,probe-labelled cysteine peptide fold change,[3]; 50 µM,-0.823
same,probe-labelled cysteine peptide fold change,[4]; 10 µM,0.35
same,probe-labelled cysteine peptide fold change,[4]; 50 µM,0.325
same,probe-labelled cysteine peptide fold change,[5]; 10 µM,0.0491
same,probe-labelled cysteine peptide fold change,[5]; 50 µM,0.0493
same,probe-labelled cysteine peptide fold change,[6]; 10 µM,0.0269
same,probe-labelled cysteine peptide fold change,[6]; 50 µM,-0.0455
same,probe-labelled cysteine peptide fold change,[7]; 10 µM,-0.497
same,probe-labelled cysteine peptide fold change,[7]; 50 µM,-1.15
same,probe-labelled cysteine peptide fold change,[8]; 10 µM,0.198
same,probe-labelled cysteine peptide fold change,[8]; 50 µM,0.147
same,probe-labelled cysteine peptide fold change,[9]; 10 µM,-0.136
same,probe-labelled cysteine peptide fold change,[9]; 50 µM,-0.197
same,probe-labelled cysteine peptide fold change,[10]; 10 µM,-0.114
same,probe-labelled cysteine peptide fold change,[10]; 50 µM,0.0101
same,probe-labelled cysteine peptide fold change,[11]; 10 µM,-0.0523
same,probe-labelled cysteine peptide fold change,[11]; 50 µM,0.00696
same,probe-labelled cysteine peptide fold change,[12]; 10 µM,0.0883
same,probe-labelled cysteine peptide fold change,[12]; 50 µM,0.106
same,probe-labelled cysteine peptide fold change,[13]; 10 µM,0.363
same,probe-labelled cysteine peptide fold change,[13]; 50 µM,0.27
same,probe-labelled cysteine peptide fold change,[14]; 10 µM,-0.143
same,probe-labelled cysteine peptide fold change,[14]; 50 µM,-0.259
same,probe-labelled cysteine peptide fold change,[15]; 10 µM,-0.223
same,probe-labelled cysteine peptide fold change,[15]; 50 µM,0.311
same,probe-labelled cysteine peptide fold change,[16]; 10 µM,-0.105
same,probe-labelled cysteine peptide fold change,[16]; 50 µM,-0.188
same,probe-labelled cysteine peptide fold change,[17]; 10 µM,0.23
same,probe-labelled cysteine peptide fold change,[17]; 50 µM,0.177
same,probe-labelled cysteine peptide fold change,[18]; 10 µM,-0.107
same,probe-labelled cysteine peptide fold change,[18]; 50 µM,-1.08
same,probe-labelled cysteine peptide fold change,[19]; 10 µM,-0.282
same,probe-labelled cysteine peptide fold change,[19]; 50 µM,-1.22
same,probe-labelled cysteine peptide fold change,[20]; 10 µM,-0.164
same,probe-labelled cysteine peptide fold change,[20]; 50 µM,-1.09
same,probe-labelled cysteine peptide fold change,[21]; 10 µM,0.232
same,probe-labelled cysteine peptide fold change,[21]; 50 µM,0.226
same,probe-labelled cysteine peptide fold change,[22]; 10 µM,-0.00834
same,probe-labelled cysteine peptide fold change,[22]; 50 µM,0.0362
same,probe-labelled cysteine peptide fold change,[23]; 10 µM,-0.125
same,probe-labelled cysteine peptide fold change,[23]; 50 µM,-0.398
